Here are results for four molecules from PubChem BioAssay.

SMILES strings stand for the structures. Several values for one entry are separate records, joined by “and”; a condition that tells them apart may be missing. Identical values can stand only once. Activity calls are given as the source filed them. Unless noted, no rule for the calls is given here.

The nature of assay [1]: anti-His antibody binders, primary screen, artefact control for SMM control protein annotation, biochemical, small-molecule microarray, 635 nm fluorescence (AID 1128).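 Also: score merges feature fluorescence with signal-to-noise for each printed compound spot.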 Conditions: anti-His Alexa647 antibody binding, higher = more signal.
The test system of assay [2] is Human papillomavirus type 1a E7 protein (residues 1-88). The assay is described as follows: HPV1a E7 small-molecule binders, primary screen, biochemical, small-molecule microarray, residues 1-88, 635 nm (AID 1129). To be noted: small-molecule microarray binding, fluorescence 635 nm; higher = more signal.
The target in assay [3] is Focal adhesion kinase 1 (Homo sapiens) (UniProt Q05397). The assay is described as follows: small-molecule microarray binders of FAK, primary screen, biochemical, 635/667 nm fluorescence, BSA, DTT (AID 1130).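 Also: composite of spot emission at 667 nm and signal to noise over triplicate slides.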 To be noted: PTK2 binding, 635 nm fluorescence, higher = more signal.
Sequence of Focal adhesion kinase 1 (Homo sapiens) (Q05397 whole entry, looked up): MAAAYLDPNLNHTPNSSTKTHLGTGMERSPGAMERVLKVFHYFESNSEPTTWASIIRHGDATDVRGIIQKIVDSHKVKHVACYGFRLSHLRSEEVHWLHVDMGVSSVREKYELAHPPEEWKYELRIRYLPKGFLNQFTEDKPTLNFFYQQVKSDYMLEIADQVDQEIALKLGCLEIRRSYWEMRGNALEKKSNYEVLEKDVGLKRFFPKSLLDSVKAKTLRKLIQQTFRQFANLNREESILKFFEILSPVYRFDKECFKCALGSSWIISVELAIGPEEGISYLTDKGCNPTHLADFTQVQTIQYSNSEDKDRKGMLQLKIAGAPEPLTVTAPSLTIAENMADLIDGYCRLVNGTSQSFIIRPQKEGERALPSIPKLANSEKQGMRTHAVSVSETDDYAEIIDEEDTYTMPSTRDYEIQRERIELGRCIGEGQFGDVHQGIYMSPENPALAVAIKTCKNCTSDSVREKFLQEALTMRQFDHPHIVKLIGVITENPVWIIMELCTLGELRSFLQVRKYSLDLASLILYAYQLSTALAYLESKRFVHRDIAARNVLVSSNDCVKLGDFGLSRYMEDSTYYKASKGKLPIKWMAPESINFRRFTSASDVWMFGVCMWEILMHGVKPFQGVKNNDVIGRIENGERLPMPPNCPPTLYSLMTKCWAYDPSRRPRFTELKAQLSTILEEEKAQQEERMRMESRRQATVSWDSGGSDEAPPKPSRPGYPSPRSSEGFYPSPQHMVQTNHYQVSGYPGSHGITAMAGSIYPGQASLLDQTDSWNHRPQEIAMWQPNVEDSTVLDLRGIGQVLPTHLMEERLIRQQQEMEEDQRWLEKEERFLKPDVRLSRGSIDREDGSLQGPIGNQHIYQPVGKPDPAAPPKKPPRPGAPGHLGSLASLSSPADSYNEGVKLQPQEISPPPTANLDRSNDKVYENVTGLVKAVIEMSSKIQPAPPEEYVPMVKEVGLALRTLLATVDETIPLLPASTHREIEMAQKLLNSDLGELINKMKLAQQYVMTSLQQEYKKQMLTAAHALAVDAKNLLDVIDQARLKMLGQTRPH
Assay [4] has as its system Fibrinogen (Alexa647-labelled). The assay is described as follows: fibrinogen binders on compound microarrays, profiling panel, artefact control for SMM control-protein annotation, biochemical, small-molecule microarray, 635/667 nm fluorescence (AID 1131).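 Also: z-score merges 667 nm fluorescence with per-spot signal-to-noise over triplicate slides.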 To be noted: fibrinogen-A647 binding fluorescence, higher = more signal.
The target in assay [5] is Follistatin (Homo sapiens) (UniProt P19883). The assay can be described thus: follistatin binders on small-molecule microarrays, primary screen, biochemical, small-molecule microarray, 635/667 nm fluorescence (AID 1132). To be noted: FST binding, 635 nm fluorescence, higher = more signal.
Sequence of Follistatin (Homo sapiens) (P19883 whole entry, looked up): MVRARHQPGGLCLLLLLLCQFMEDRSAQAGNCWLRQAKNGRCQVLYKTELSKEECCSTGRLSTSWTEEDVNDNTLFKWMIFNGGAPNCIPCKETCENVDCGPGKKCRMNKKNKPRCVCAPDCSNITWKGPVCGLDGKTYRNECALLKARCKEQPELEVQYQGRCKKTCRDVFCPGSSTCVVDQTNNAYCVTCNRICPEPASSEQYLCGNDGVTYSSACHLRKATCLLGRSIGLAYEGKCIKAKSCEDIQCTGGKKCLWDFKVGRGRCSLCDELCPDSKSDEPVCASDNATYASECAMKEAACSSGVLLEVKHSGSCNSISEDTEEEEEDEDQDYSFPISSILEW
Assay [6] addresses Fibroblast growth factor 2 (Homo sapiens) (UniProt P09038). The assay is described as follows: FGF2 binders on small-molecule microarrays, primary screen, biochemical, small-molecule microarray, 635/667 nm fluorescence (AID 1133). Conditions: small-molecule microarray binding, FGF2, fluorescence 635/667; higher = more signal.
The nature of assay [7]: mitochondrial membrane potential change in A549 cells, profiling panel, cell-based, JC-1 fluorescence, basal, 24 h, 100 nL (AID 1138).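 Also: A549 lung adenocarcinoma cells under basal conditions with no added stimulus; test concentration not given here.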 To be noted: higher = more signal.
For assay [8], the system named is Lefty1. The assay is described as follows: Lefty1 binders on small-molecule microarrays, primary screen, biochemical, small-molecule microarray, 635/667 nm fluorescence (AID 1139). Conditions: small-molecule microarray binding, fluorescence 635/667; higher = more signal.
Assay [9] has as its system wheat germ agglutinin (Triticum aestivum), Alexa647-labelled. The assay can be described thus: wheat germ agglutinin binders on compound microarrays, profiling panel, artefact control for SMM control-protein annotation, biochemical, small-molecule microarray, 635/667 nm fluorescence (AID 1140).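 Also: score merges 667 nm feature emission with signal to noise over triplicate slides.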 To be noted: WGA-A647 binding, 635 nm fluorescence, higher = more signal.
Assay [10] concerns the target Luciferin 4-monooxygenase (Photinus pyralis) (UniProt P08659). The assay is described as follows: firefly luciferase enzyme inhibitors, primary screen, biochemical, luminescence, purified enzyme, 2006 set (AID 1141).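 Also: cell-free assay with purified firefly luciferase at 100 ng per well in PBS; test concentration not given here.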 To be noted: SteadyGlo luminescence, 30 min, higher = more signal, called active from +8 up or from −8 down.
In assay [11] the test system is Wnt5a (protein binding on small-molecule microarray). The assay is described as follows: Wnt5a binders on small-molecule microarray, primary screen, biophysical, 635/667 nm fluorescence (AID 1142).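 Also: fluorescence read at 667 nm with signal to noise per printed feature.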 To be noted: 635 nm fluorescence, higher = more signal.
Assay [12] is described as follows: cell viability in Huh7 cells, primary screen, cytotoxicity control for HCV replication inhibitor project, CellTiter-Glo luminescence, basal, 48 h (AID 1143).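 Also: Huh7 hepatoma cells carrying a hepatitis C replication reporter with no stimulus; test concentration not given here.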 To be noted: Huh7 HCV replicon, higher = more signal, called active from +8 up or from −8 down. (In ATP-based viability assays light output follows the ATP content of the culture.)
Assay [13] in a line: P. aeruginosa biofilm formation inhibitors, primary screen, PAO1 strain, BacTiter-Glo luminescence, LB-PBS (AID 1144). Conditions: 12 h, higher = more signal.
Assay [14] in a line: CREB reporter modulators without forskolin, primary screen, cell-based, PC12, CRE-LacZ reporter, unstimulated (AID 1145). Conditions: no forskolin, luminescence, 4.5 h, higher = more signal, called active from +8 up or from −8 down.
Assay [15] in a line: CREB reporter modulators under forskolin, primary screen, cell-based, PC12, CRE-LacZ reporter, forskolin-stimulated (AID 1146).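 Also: PC12 cells with 6xCRE LacZ reporter stimulated by forskolin 10 µM; beta-galactosidase reporter signal reflecting CREB driven transcription.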 Conditions: luminescence, 4.5 h, higher = more signal, called active from +8 up or from −8 down.
In assay [16] the target is Streptavidin (Streptomyces avidinii) (UniProt P22629). The assay is described as follows: streptavidin binders on small-molecule microarray, primary screen, artefact control for SMM compound annotation, biophysical, 635/667 nm fluorescence (AID 1147).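 Also: signal reflects streptavidin binding to arrayed compounds as a control protein.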 To be noted: streptavidin binding, higher = more signal.
Sequence of Streptavidin (Streptomyces avidinii) (P22629 whole entry, looked up): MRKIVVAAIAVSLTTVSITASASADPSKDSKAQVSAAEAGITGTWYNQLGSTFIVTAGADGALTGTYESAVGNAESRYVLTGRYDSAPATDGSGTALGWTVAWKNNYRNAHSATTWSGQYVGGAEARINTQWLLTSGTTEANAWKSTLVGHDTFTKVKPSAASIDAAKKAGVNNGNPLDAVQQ
Assay [17] is described as follows: small-molecule binders of probe aInhba, primary screen, biochemical, small-molecule microarray, 635/667 nm fluorescence (AID 1148).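 Also: score merges 667nm spot fluorescence with signal-to-noise for antibody binding to printed compounds.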 Conditions: higher = more signal.
Assay [18] deals with Torsin-1A (Homo sapiens) (UniProt O14656). The assay can be described thus: torsin A binders from cell lysate, primary screen, small-molecule microarray, wild-type, 635/667 nm (AID 1149). Conditions: COS7 hTOR1A-WT lysate, 635 nm fluorescence, higher = more signal.
Sequence of Torsin-1A (Homo sapiens) (O14656 whole entry, looked up): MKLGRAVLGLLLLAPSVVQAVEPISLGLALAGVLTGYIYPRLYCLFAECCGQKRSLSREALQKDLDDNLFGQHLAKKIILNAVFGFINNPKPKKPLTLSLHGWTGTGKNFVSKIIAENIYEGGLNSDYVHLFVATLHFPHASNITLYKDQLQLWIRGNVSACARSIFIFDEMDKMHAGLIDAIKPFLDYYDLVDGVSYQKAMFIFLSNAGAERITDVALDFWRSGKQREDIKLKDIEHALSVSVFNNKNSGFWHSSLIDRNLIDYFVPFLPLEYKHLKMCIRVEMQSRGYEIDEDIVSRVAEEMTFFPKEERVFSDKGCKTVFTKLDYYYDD
Assay [19] shares this target. The assay can be described thus: small-molecule binders of mutant TOR1A in lysate, primary screen, cell lysate, small-molecule microarray, COS7 lysate, 635/667 nm fluorescence (AID 1150).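 Also: score pools 667 nm emission and signal to noise measuring lysate protein binding.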 To be noted: COS7 hTOR1A mutant lysate, 635 nm fluorescence, higher = more signal.
Assay [20] concerns Sonic hedgehog protein (Shh). The assay is described as follows: small-molecule binders of Shh protein, primary screen, biochemical, small-molecule microarray, 635/667 nm fluorescence (AID 1151).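 Also: Shh protein binding to compounds spotted on small-molecule microarray slides; score combines spot fluorescence intensity with signal-to-noise across triplicate slides.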 Conditions: small-molecule microarray binding, 635 nm fluorescence; higher = more signal.

Sequence of Fibroblast growth factor 2 (Homo sapiens) (P09038 whole entry, looked up): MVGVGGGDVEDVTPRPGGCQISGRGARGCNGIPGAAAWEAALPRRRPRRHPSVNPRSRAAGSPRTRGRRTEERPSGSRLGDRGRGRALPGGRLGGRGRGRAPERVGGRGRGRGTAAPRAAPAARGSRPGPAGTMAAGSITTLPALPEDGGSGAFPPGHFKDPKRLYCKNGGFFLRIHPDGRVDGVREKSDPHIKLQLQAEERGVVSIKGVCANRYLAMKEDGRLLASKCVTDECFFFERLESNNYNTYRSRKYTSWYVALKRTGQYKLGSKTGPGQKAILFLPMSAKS
Sequence of Luciferin 4-monooxygenase (Photinus pyralis) (P08659 whole entry, looked up): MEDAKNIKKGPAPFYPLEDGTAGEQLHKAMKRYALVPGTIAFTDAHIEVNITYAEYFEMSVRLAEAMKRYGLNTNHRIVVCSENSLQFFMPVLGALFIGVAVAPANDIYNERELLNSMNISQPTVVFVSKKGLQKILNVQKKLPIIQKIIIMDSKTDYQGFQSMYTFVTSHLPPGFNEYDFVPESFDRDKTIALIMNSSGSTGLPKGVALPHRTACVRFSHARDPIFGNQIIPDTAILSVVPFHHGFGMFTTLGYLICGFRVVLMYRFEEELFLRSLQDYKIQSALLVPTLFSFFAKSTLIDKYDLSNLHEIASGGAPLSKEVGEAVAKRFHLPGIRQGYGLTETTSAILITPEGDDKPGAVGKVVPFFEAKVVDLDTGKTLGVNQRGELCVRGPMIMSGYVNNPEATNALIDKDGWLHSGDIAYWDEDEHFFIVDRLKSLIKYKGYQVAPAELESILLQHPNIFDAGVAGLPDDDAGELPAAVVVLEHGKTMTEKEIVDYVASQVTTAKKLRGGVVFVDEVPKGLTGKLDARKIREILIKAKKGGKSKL

Regarding `C[N+](C)(C)CCCCNC(=O)[C@H]1C[C@H]2C(=O)N[C@@H](CCCC[N+](C)(C)C)C(=O)N2[C@H]1c1cccc(OCCO)c1`, the composite z-score in assay [1] was 1.98 and 1.03; in [2] it was -0.166 and 0.848; in assay [3] it was -0.389 and -0.117; in [4] it was -0.816 and -0.179; in [5], 1.49 and 1.53; in assay [6], 1.93 and 1.73. Moreover, the composite z-score is 1.75 and 1.59 in [8]; -1.07 and 1.04 in [9]; 0.949 and 0.646 in assay [11]; -0.853 and -0.0338 in assay [16]; -0.025 and 0.0631 in [17]; -1.08 and 1.03 in [18]. Besides, the composite z-score in [19] was -0.879 and 2.09; in [20], 2.21 and 2.31. The z-score in assay [7] is -0.59 and -0.114; in assay [10] it was 0.254 (inactive) and 0.0887 (inactive); in [12] it was -0.0036 (inactive) and -0.177 (inactive); in assay [13] it was -0.281 (inactive) and 0.741 (inactive); in assay [14], -0.667 (inactive) and -0.268 (inactive); in assay [15], -0.393 (inactive) and -0.441 (inactive).
On to `C=C[C@@H](C)[C@H](O)c1ccc(O)c2ccccc12`, for which the composite z-score is -0.181 and 1.87 in assay [1]; -0.7 and -1.54 in [2]; 0.825 and -0.491 in assay [3]; 0.837 and -0.449 in assay [4]; 1.31 and 0.663 in assay [5]; 1.14 and 0.0819 in assay [6]. Also, the composite z-score in assay [8] was 0.948 and -0.871; in assay [9], 0.0825 and -0.52; in assay [11], -0.419 and -0.647; in [16] it was -0.984 and -0.766; in assay [17], -0.224 and -0.233; in assay [18] it was -0.595 and -0.309. The composite z-score in [19] was -0.518 and -0.45; in assay [20], 1.96 and 0.17. The z-score is -0.832 and -0.689 in assay [7]; 0.546 (inactive) and 0.338 (inactive) in assay [10]; -2.11 (inactive) and 0.366 (inactive) in [12]; -0.14 (inactive) and -0.671 (inactive) in assay [13]; 0.441 (inactive) and -0.272 (inactive) in assay [14]; -0.349 (inactive) and 0.556 (inactive) in assay [15].
`CC[C@@H]1C(Sc2ccccc2)C(C(=O)O)[C@H](c2ccc(C)cc2)N1S(=O)(=O)c1ccc(C)cc1` (stereo not given in full): the composite z-score in assay [1] is 1.81 and 0.489; in [2], 1.25 and 1.17; in assay [3], 0.994 and 0.704; in assay [4], 1.03; in assay [5], 0.427 and 0.634; in assay [6] it was -0.375 and -0.193. The composite z-score was -0.642 and 0.533 in [8]; 0.707 and 0.804 in assay [9]; 0.142 and 0.0997 in assay [11]; 1.46 and 1.59 in assay [16]; -0.025 and -0.0736 in assay [17]; 1.19 and 0.429 in [18]. In addition, the composite z-score was 1.5 and -0.0197 in assay [19]; 0.801 and -0.436 in assay [20]. The z-score in assay [7] is -0.102 and 0.13; in assay [10], 0.534 (inactive) and -0.0047 (inactive); in assay [12], -0.318 (inactive) and -2.15 (inactive); in assay [13], 0.281 (inactive) and 0.139 (inactive); in assay [14], -0.574 (inactive) and -0.415 (inactive); in assay [15] it was -0.0531 (inactive) and -0.545 (inactive).
Turning to `CC(C)[Si]1(C(C)C)OCc2cc(C3CC3)nc(CCc3ccccc3)c21`, the composite z-score in [1] is -0.363 and -0.0162; in assay [2], -0.868 and 0.316; in assay [3], -0.177 and -0.249; in [4] it was -0.582 and 0.111; in assay [5] it was 0.0259 and 0.303; in assay [6], -0.329 and 0.0149. Besides, the composite z-score in assay [8] was -0.237 and 0.22; in assay [9], -0.269 and 0.0131; in assay [11] it was -0.106 and 0.243; in assay [16], 0.0746 and 0.209; in [17], -0.0986 and -0.205; in assay [18], -0.483 and 0.207. Besides, the composite z-score in assay [19] was -1.29 and 0.401; in assay [20] it was -0.447 and 0.221. Further, the z-score in [7] is -0.323 and -1.45; in [10], -0.324 (inactive) and 0.744 (inactive); in [12], 0.412 (inactive) and -0.432 (inactive); in assay [13] it was -0.37 (inactive) and 0.125 (inactive); in [14], 0.0035 (inactive) and 0.148 (inactive); in assay [15], -0.271 (inactive) and -0.0043 (inactive).
